# Measurements as given in PubChem BioAssay.
# The source made the active and inactive calls. Unless noted, no rule for the calls is given here.
# Assays:
# [1] = system: XIP peptide (Xip251-270) binding; assay: small-molecule binders of XIP peptide, primary screen, biochemical, small-molecule microarray, fluorescence 635/667 nm, 0.1 µg/mL protein (AID 1182); details: fluorescent protein binding, 635 nm, higher = more signal, called active from +8 up or from −8 down
# [2] = system: XIP peptide (Xip251-270); assay: small-molecule binders of XIP peptide, primary screen, biochemical, small-molecule microarray, fluorescence 635/667 nm, 0.5 µg/mL protein (AID 1183); details: small-molecule microarray binding, fluorescence 635 nm; higher = more signal
# [3] = Plasmodium falciparum growth inhibition, primary screen, strain 3D7, DAPI fluorescence, 100 nL (AID 1184);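 also: parasites grown inside human red blood cells in medium with human serum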; details: P. falciparum 3D7 growth, 3 d, higher = more signal
# [4] = biological target: Homeobox protein Hox-A13 (Mus musculus) (UniProt Q62424); assay: inhibitors of HoxA13-DNA binding, primary screen, biochemical, fluorescence polarization, labeled oligonucleotide (AID 1185); details: 15 min, higher = more signal, called active from +8 up or from −8 down
# [5] = inhibitors of hydroxyurea-induced Chk1 phosphorylation, primary screen, imaging, HeLa, phospho-Chk1 antibody, percent positive cells (AID 1186); details: hydroxyurea-induced phospho-Chk1 immunofluorescence imaging, higher = more signal
# [6] = inhibitors of hydroxyurea-induced Chk1 phosphorylation, primary screen, imaging, HeLa, phospho-Chk1 nuclear intensity (AID 1187); details: hydroxyurea-induced phospho-Chk1 immunofluorescence imaging, higher = more signal
# Sequence of Homeobox protein Hox-A13 (Mus musculus) (Q62424 whole entry, looked up): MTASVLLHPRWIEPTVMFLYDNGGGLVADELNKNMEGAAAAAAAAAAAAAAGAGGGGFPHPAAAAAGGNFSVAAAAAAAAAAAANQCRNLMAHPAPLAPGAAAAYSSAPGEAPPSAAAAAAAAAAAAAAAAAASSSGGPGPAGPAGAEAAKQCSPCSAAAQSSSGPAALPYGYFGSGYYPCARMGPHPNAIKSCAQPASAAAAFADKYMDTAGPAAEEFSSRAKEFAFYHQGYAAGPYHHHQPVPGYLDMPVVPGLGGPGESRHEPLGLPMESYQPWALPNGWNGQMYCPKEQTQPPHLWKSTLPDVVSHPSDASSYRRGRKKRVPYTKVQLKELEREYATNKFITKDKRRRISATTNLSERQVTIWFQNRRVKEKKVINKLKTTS
Compound,composite z-score [1],composite z-score [2],z-score [3],z-score [4],z-score [5],z-score [6]
CCC(=O)[C@]12O[C@@]3([C@@H]4C(=O)OCC[C@@H]41)N(Cc1ccccc1)C(C)=C(C(=O)OC)[C@@H](c1ccccc1)N3C2=O,0.195 (inactive),-0.573,1.24,-4.26 (inactive),–,–
CCN1C(C)=C(C(=O)OC)[C@@H](c2ccccc2)N2C(=O)[C@@]3(C(=O)OC)O[C@@]12[C@@H]1C(=O)N(C)C(=O)[C@@H]13,1.38 (inactive),0.87,-0.138,-0.663 (inactive),–,–
CO[C@H]1COC(=O)[C@H](CCSC)NC(=O)CC=C[C@@H](C)COC(=O)[C@@H](OCc2ccccc2)C=C[C@@H]1C,0.786 (inactive),0.581,-0.115,0.26 (inactive),–,–
CO[C@H]1COC(=O)[C@H](C)NC(=O)CC=C[C@@H](C)[C@H](NS(=O)(=O)c2ccc(C)cc2)COC(=O)CC=C[C@@H]1C,-0.132 (inactive),0.407,-0.266,-1.62 (inactive),–,–
COc1cccc([C@@H]2[C@@H](C)CC[C@H]3C(=O)N4[C@H](c5cccc(OC)c5)[C@@H](C)CC[C@H]4C(=O)N23)c1,-0.142 (inactive),0.379,0.137,-1.96 (inactive),–,–
CCN1C(C)=C(C(=O)OC)[C@@H](c2ccccc2)N2C(=O)[C@@]3(C(=O)OC)O[C@@]12[C@@H]1C(=O)N(c2ccccc2)C(=O)[C@@H]13,0.357 (inactive),0.9,-0.425,-0.559 (inactive),–,–
O=C(O)[C@@H]1Cc2c([nH]c3ccccc23)[C@@H](c2ccccc2)N1,0.0176 (inactive),0.0822,-0.421,0.969 (inactive),–,–
C#CCCCON=C1C[C@@H](O)[C@@H](O)[C@@H]2[C@@H]3C(=O)N(Cc4ccc5c(c4)OCO5)C(=O)[C@@H]3CC[C@@H]12,0.32 (inactive),0.104,-0.0159,-0.476 (inactive),–,–
C[C@@H]1C=CCC(=O)OC[C@H]2O[C@@H](C=C[C@@H]2O)[C@H](C)C=CCC(=O)OC[C@H]2O[C@H]1C=C[C@@H]2O,0.424 (inactive),0.466,-2.25,-1.31 (inactive),–,–
C#CCCCON=C1C[C@@H](O)[C@@H](O)[C@@H]2[C@@H]3C(=O)N(Cc4ccc5c(c4)OCO5)C(=O)[C@@H]3CC[C@H]12,0.892 (inactive),0.783,0.594,-0.469 (inactive),–,–
C=CCc1cccc([C@@H]2[C@@H](C)CC[C@H]3C(=O)N4[C@H](c5cccc(CC=C)c5)[C@@H](C)CC[C@H]4C(=O)N23)c1,0.718 (inactive),0.336,-0.729,-3.9 (inactive),–,–
COc1cccc([C@H]2N[C@H](C(=O)O)CC[C@@H]2C)c1,0.253 (inactive),-0.567,-1.4,3.05 (inactive),–,–
CSCC[C@@H]1NC(=O)CC=C[C@@H](C)COC(=O)[C@H](CCSC)NC(=O)CC=C[C@@H](C)COC1=O,0.223 (inactive),-0.467,-0.145,1.03 (inactive),–,–
CO[C@H]1COC(=O)CC=C[C@H](C)COC(=O)[C@@H](OCc2ccccc2)C=C[C@@H]1C,0.225 (inactive),0.547,-1.58,1.89 (inactive),–,–
CO[C@@H]1COC(=O)CC=C[C@H](C)COC(=O)[C@H](Cc2ccccc2)NC(=O)CC=C[C@H]1C,0.717 (inactive),0.18,0.684,-0.631 (inactive),–,–
COC(=O)C1=C(C)N(Cc2ccccc2)c2c(C(=O)OC)c(C(=O)OC)c(C(=O)OC)c(=O)n2[C@@H]1c1ccccc1,0.17 (inactive),-0.0775,0.149,-2.2 (inactive),–,–
CCN1C(C)=C(C(=O)OC)[C@@H](c2ccccc2)N2C(=O)[C@](O)(C(=O)OC)[C@@H](c3ccccc3)C(C(=O)c3ccccc3)=C12,-0.176 (inactive),0.283,0.245,-4.23 (inactive),–,–
CO[C@@H]1COC(=O)[C@H](C)NC(=O)CC=C[C@@H](C)[C@H](OC)COC(=O)[C@H](C)NC(=O)CC=C[C@H]1C,-0.479 (inactive),0.132,0.363,0.229 (inactive),–,–
Cc1ccc(S(=O)(=O)N[C@H]2COC(=O)CC=C[C@H](C)COC(=O)N[C@@H](C)C(=O)CC=C[C@@H]2C)cc1,-0.478 (inactive),0.619,-1.23,-1.11 (inactive),–,–
C=CCc1cccc([C@H]2N[C@H](C(=O)O)CC[C@@H]2C)c1,0.517 (inactive),0.921,-0.441,0.811 (inactive),–,–
CO[C@H]1COC(=O)CC=C[C@H](C)[C@@H](OC)COC(=O)[C@H](Cc2ccccc2)NC(=O)CC=C[C@@H]1C,-0.254 (inactive),-0.42,0.0429,-0.426 (inactive),–,–
CO[C@H]1COC(=O)[C@@H](C)NC(=O)CC=C[C@@H](C)[C@H](OC)COC(=O)CC=C[C@@H]1C,0.649 (inactive),0.517,-0.243,0.334 (inactive),–,–

Compound,composite z-score [1],composite z-score [2],z-score [3],z-score [4],z-score [5],z-score [6]
COc1ccc(-c2ccccc2[C@@H]2N[C@H](C(=O)O)CC[C@H]2C)cc1,0.351 (inactive),0.0228,-0.907,1.08 (inactive),–,–
CCC(=O)[C@]12O[C@@]3([C@@H]4C(=O)OCC[C@@H]41)N(CC)C(C)=C(C(=O)OC)[C@@H](c1ccccc1)N3C2=O,0.592 (inactive),-0.499,-1.06,-0.864 (inactive),–,–
CO[C@H]1COC(=O)[C@H](C)NC(=O)CC=C[C@@H](C)[C@H](NS(=O)(=O)c2ccc(C)cc2)COC(=O)[C@@H](OCc2ccccc2)C=C[C@@H]1C,-0.253 (inactive),0.72,-0.569,-1.21 (inactive),–,–
CC(=O)Nc1ccc([C@H]2[C@H](C)CC[C@H]3C(=O)N4[C@@H](CC[C@@H](C)[C@@H]4c4ccc(NC(C)=O)cc4)C(=O)N32)cc1,1.46 (inactive),0.757,0.179,-6.37 (inactive),–,–
CO[C@H]1COC(=O)[C@@H](Cc2ccccc2)NC(=O)[C@@H](C)COC(=O)CC=C[C@@H]1C,-0.404 (inactive),0.43,-0.0923,-0.866 (inactive),–,–
C[C@H]1COC(=O)[C@H](Cc2ccccc2)NC(=O)[C@@H](C)COC(=O)[C@H](Cc2ccccc2)NC1=O,0.767 (inactive),0.342,-0.703,1.01 (inactive),–,–
C[C@@H]1CC[C@H]2C(=O)N3CCC[C@H]3C(=O)N2[C@H]1c1ccc(Br)cc1,0.557 (inactive),-0.374,0.371,0.0636 (inactive),–,–
CO[C@H]1COC(=O)[C@H](Cc2ccccc2)NC(=O)CC=C[C@@H](C)[C@H](OC)COC(=O)CC=C[C@@H]1C,-0.707 (inactive),0.0418,0.0348,1.05 (inactive),–,–
CO[C@@H]1COC(=O)CC=C[C@@H](C)[C@H](OC)COC(=O)CC=C[C@H]1C,-0.583 (inactive),0.428,0.674,-0.26 (inactive),–,–
CCN1C(C)=C(C(=O)OC)[C@@H](c2ccccc2)N2C(=O)[C@@]3(C(=O)OC)O[C@@]12[C@@H]1C(=O)CCC[C@@H]13,-0.147 (inactive),-1.03,-0.625,-0.386 (inactive),–,–
C[C@@H]1CC[C@H]2C(=O)N3[C@@H](CC[C@@H](C)[C@@H]3c3cccc(N4CCOCC4)c3)C(=O)N2[C@H]1c1cccc(N2CCOCC2)c1,0.66 (inactive),0.705,-0.529,-4.07 (inactive),–,–
COc1cccc([C@@H]2[C@@H](C)CC[C@H]3C(=O)N(C)[C@@H](C(C)C)C(=O)N23)c1,-0.297 (inactive),0.247,0.451,-0.0898 (inactive),–,–
CO[C@H]1COC(=O)[C@@H](C)COC(=O)[C@H](Cc2ccccc2)NC(=O)CC=C[C@H]1C,-0.0968 (inactive),0.172,-0.178,0.485 (inactive),–,–
Cc1ccc(S(=O)(=O)N2[C@@H](c3ccccc3)C(C(=O)O)=CC[C@H]2c2ccccc2)cc1,-0.141 (inactive),0.0514,-1.02,-3.76 (inactive),-0.354 (inactive),-0.449 (inactive)
O=C1OCCC=C[C@H]2OC34C=CCN(Cc5ccccc5)C(=O)[C@H]3N(CCO)C(=O)[C@@H]4C12 (some centres not stated),-0.525 (inactive),-1.24,-1.92,-2.7 (inactive),-0.618 (inactive),-0.732 (inactive)
COc1ccc(CCN2C(=O)[C@@]3(c4ccc([N+](=O)[O-])cc4)CC(=O)N(CC45CC6CC(CC(C6)C4)C5)[C@@H]3c3ccc(CO)cc32)cc1,-0.038 (inactive),0.93,-1.07,-2.14 (inactive),0.33 (inactive),0.522 (inactive)
CC(C)[Si](OCCCNS(=O)(=O)c1ccc(Br)cc1)(C(C)C)C(C)C,-0.0972 (inactive),0.195,-1.12,-0.361 (inactive),-0.672 (inactive),-1.01 (inactive)
C=C[C@H](OC)[C@@H](OC(=O)Nc1ccc(SC)cc1)c1ccc(OC)c(O)c1,0.241 (inactive),0.0001,-0.549,-2.82 (inactive),-0.439 (inactive),0.136 (inactive)
C=CCC(OC(C)=O)[C@@H]1[C@@H](N(Cc2ccc(-c3ccccc3)cc2)C(=O)c2ccc(-c3ccccc3)cc2)c2cc(OCCCO)ccc2N1C(=O)Cc1ccc(OC)cc1 (some centres not stated),0.195 (inactive),-0.126,-0.314,-1.31 (inactive),-0.282 (inactive),-0.47 (inactive)
C=CCC(OC(C)=O)[C@@H]1[C@@H](N(Cc2cc3ccccc3o2)C(=O)c2ccc(C)cc2)c2cc(OCCCO)ccc2N1C(=O)c1ccc2ccccc2n1 (some centres not stated),0.167 (inactive),-0.442,-0.863,-1.79 (inactive),0.347 (inactive),0.295 (inactive)
CO[C@H]1COC(=O)CC=C[C@H](C)[C@@H](OC)COC(=O)CC=C[C@@H]1C,0.878 (inactive),0.695,0.648,-0.307 (inactive),–,–
CC(C)[Si]1(C(C)C)OCc2cc(C3CC3)nc(-c3ccccc3)c21,0.119 (inactive),0.939,-1.16,-0.631 (inactive),-0.37 (inactive),-0.0248 (inactive)
